# Compound activity from PubChem BioAssay.
# D2 PAM-1: Beta-Arrestin HTS for Positive Allosteric Modulators of the Human D2 Dopamine Receptor: Potentiators | potentiation, % (test concentration not listed) | D(2) dopamine receptor (Homo sapiens), P14416 | DiscoveRx D2 beta-arrestin cells, luminescence, 90 min; 100% = 57 uM dopamine signal | hit rate 0.23% among 360,000; in the data active = potentiation above about 50%
# Target sequence (P14416 whole entry, looked up): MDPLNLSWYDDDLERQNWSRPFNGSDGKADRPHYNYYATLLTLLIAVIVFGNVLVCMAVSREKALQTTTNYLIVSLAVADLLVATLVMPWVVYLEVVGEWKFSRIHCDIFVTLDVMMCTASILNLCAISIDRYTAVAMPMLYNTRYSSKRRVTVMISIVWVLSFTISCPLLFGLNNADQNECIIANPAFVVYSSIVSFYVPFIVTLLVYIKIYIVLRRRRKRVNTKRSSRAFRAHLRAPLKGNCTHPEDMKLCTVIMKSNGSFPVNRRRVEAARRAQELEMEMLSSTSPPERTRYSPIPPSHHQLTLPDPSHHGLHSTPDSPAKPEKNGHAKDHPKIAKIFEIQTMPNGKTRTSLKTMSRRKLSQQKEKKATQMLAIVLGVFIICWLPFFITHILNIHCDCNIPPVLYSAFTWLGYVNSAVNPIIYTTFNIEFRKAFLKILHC
#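 PathHunter D2 cells, attached overnight at 37 deg C, received compound in DMSO plus dopamine at EC20 (50 nM final) for 90 min at 37 deg C. Beta-arrestin recruitment was read as luminescence after 1 h with detection reagent at ambient temperature.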
# D2 PAM-2: HTS Assay for Positive Allosteric Modulators of the Human D2 Dopamine Receptor: Primary Screen for Potentiators; D(2) dopamine receptor (Homo sapiens), P14416; HEK293 T-REx D2, calcium flux, EC20 dopamine potentiation; potentiation, % at 10 µM; hit rate 0.34% among 340,000;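 active = potentiation over 3 SD above the plate norm, cut at about 30% in these data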; note: 0% is about no effect
#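 Using a no-wash calcium dye in inducible, force-coupled HEK293 Trex cells expressing D2, we tracked fluorescence each second for 180 s after compound, then for 180 s after EC20 dopamine to detect augmented signalling.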
# D2 ag-1: HTS Assay for Allosteric Agonists of the Human D2 Dopamine Receptor: Primary Screen for Agonists | HEK293 T-REx D2 cells, calcium flux agonist mode | activation, % at 2 µM | hit rate 0.53% among 340,000;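 active = activation over 3 SD above normal in the single-dose calcium agonist read, cut at about 30% in these data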; note: 0% is about no effect
#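 Agonism scored from kinetic calcium signal (1 read/sec, 180 s) following compound pin transfer, after a 10 s baseline. Cells: HEK293 Trex line expressing inducible D2 receptor coupled to calcium, dye-loaded after overnight culture at 30 C.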
# D2 ag-2: Beta-Arrestin HTS for Positive Allosteric Modulators of the Human D2 Dopamine Receptor: Agonists; D(2) dopamine receptor (Homo sapiens), P14416; DiscoveRx PathHunter D2 beta-arrestin, luminescence, 90 min; 100% = 57 uM dopamine signal; activation, % (test concentration not listed); hit rate 0.084% among 360,000; AID 624465, 2012; in the data active = activation above about 40%
#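 Agonist mode: compounds alone added to overnight-plated D2 PathHunter cells for 90 min at 37 C, with 57 uM final dopamine (EC100) defining full response. Beta-arrestin recruitment detected by chemiluminescent reagent, read after 1 h at ambient temperature.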
# D2 antag: HTS Assay for Allosteric Antagonists of the Human D2 Dopamine Receptor: Primary Screen for Antagonists; D(2) dopamine receptor (Homo sapiens), P14416; HEK293 TREx D2 cells, calcium flux, dopamine EC80; inhibition, % at 10 µM; hit rate 2% among 340,000; in the data active = inhibition above about 30%; inactive = below that, where a call was filed; note: 0% is about no effect
#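 Overnight-induced (tetracycline, 30 C) HEK293 T-REx cells carrying force-coupled D2 receive a no-wash calcium dye, then compound, then EC80 dopamine at 180 s; signals are read kinetically throughout.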
# * = called active by the depositor; ? = inconclusive; nt = no result shown. A selection: hits, their analogues and other compounds. The true share with any hit is near 2.4%.
SMILES,D2 PAM-1,D2 PAM-2,D2 ag-1,D2 ag-2,D2 antag
COc1ccccc1N1CCN(C(=O)c2cc3c(=O)n(Cc4cccnc4)ccc3nc2C)CC1,nt,-9,-1,nt,nt
O=C1C2CCCCN2C(=O)N1CCCCN1CCN(c2ccc(F)cc2)CC1 (stereo not given),-4,-24,0,-5,11
CC(Oc1ccc(Br)cc1)C(=O)Nc1ccc(S(=O)(=O)Nc2nccs2)cc1 (stereo not given),-3,2,2,-2,-3
Cc1oc2c(c(C)cc3oc(=O)c(CC(=O)NCCc4ccccc4F)c(C)c32)c1C,nt,13,1,nt,nt
Cn1c(=O)c2cc(S(=O)(=O)NCCC(=O)N3CC=C(c4ccccc4)CC3)ccc2n(C)c1=O,-11,-20,3,-2,3
COc1ccc2c(c1)NC1(O)c3ccccc3C(=O)C21O (stereo not given),0,-8,0,-2,32*
CCN1CCN(S(=O)(=O)c2ccc(Cl)c(C(=O)NC3CC3)c2)CC1,-6,-7,1,-3,-53
O=C(CN1CCc2ccccc2C1)Nc1ccc(F)cc1,-3,7,0,1,-6
Cc1nc(-c2ccc(F)cc2)c(CC(=O)N2CCN(S(=O)(=O)c3cccc(Cl)c3)CC2)s1,-10,-2,-1,-1,34*
Cc1ccc(N2CCN(C(=O)Nc3cn(CC(C)C)c(=O)c4ccccc34)CC2)c(C)c1,nt,2,-2,nt,nt
CC1CCC(NC(=O)c2cc3c(s2)CS(=O)(=O)C3)CC1 (stereo not given),-10,11,1,-2,41*
CCOc1ccc(CCNC(=O)c2cc3cccc4c3n2CCS4)cc1,nt,6,0,nt,nt
COc1ccc(N2CCN(C(=O)CSc3nnc4n3C(C)(C)Cc3ccccc3-4)CC2)cc1,0,19,-1,-2,-6
COc1ccc(CCNC(=O)c2noc3c2CCCC3)cc1OC,-13,2,0,-1,42*
CCOc1ccc(C(=O)c2cn(Cc3ccc(Cl)cc3)c3cc(OC)c(OC)cc3c2=O)cc1,nt,8,1,nt,nt
Cc1cccc(NC(=S)NC2CCN(Cc3ccccc3)CC2)c1C,-26,-25,1,-1,94*
Cc1ccnc(N2C(=O)c3cccc4c([N+](=O)[O-])ccc(c34)C2=O)c1,51*,-5,2,9,6
COc1ccc(-n2nc(C(=O)NCC(=O)NCCCN3CCCCCC3)c3ccccc3c2=O)cc1Cl,-9,8,3,3,1
COc1ccc(C(CNC(=O)c2oc3c(Cl)cccc3c2C)N2CCCC2)cc1 (stereo not given),-45,-21,0,-4,39*
O=C(O)c1ccccc1SCC(=O)N1c2ccccc2Sc2ccccc21,62*,-4,-1,?,-6
CN1CCN(CCOC2Cc3ccccc3Sc3ccc(Cl)cc32)CC1 (stereo not given),-37,-41,0,-2,88*
CCCCCn1c(CN2CCCCC2CC)nc2c1c(=O)n(C)c(=O)n2C (stereo not given),-4,55*,0,0,4
CN1CCC/C1=C/C=C1\SC(=S)NC1=O,-31,6,50*,-6,8
CCCSc1nnc2n(Cc3ccccc3)c(=O)c3c4c(sc3n12)CCC4,nt,-2,nt,nt,nt
COc1ccc(/C=C2\COc3ccccc3C2=O)cc1OC,5,18,0,1,-2
SMILES,D2 PAM-1,D2 PAM-2,D2 ag-1,D2 ag-2,D2 antag
COc1cc(C)c(Cl)cc1S(=O)(=O)NCCc1c(C)[nH]c2ccccc12,nt,3,0,nt,nt
Cc1ccc2nc3cc([N+](=O)[O-])cc([N+](=O)[O-])c3cc2c1,19,nt,0,-18,0
Cc1cc(C)n(-c2nc(C)c(C)c(=O)n2CC(=O)Nc2cccc([N+](=O)[O-])c2)n1,nt,-3,-2,nt,nt
CCCSc1nc(=S)n(Cc2ccccc2)c(C)c1C(C)=O,-4,-8,-1,6,43*
Cc1cc(C)nc(/N=C(\N)Nc2ccc(-c3ccccc3)cc2)n1,-16,5,19,-8,7
Cc1cc(C(=O)CSc2nnc(N)s2)c(C)n1CCc1ccc(Cl)cc1,11,5,0,-1,-20
O=C(Nc1ccc(-n2nncc2-c2ccco2)cc1)c1cccc(F)c1,-13,-3,0,-2,42*
Cc1cc(O)c(C(c2ccc(F)cc2)N2CCCCC2)c(=O)n1Cc1ccco1 (stereo not given),nt,-5,-1,nt,nt
CCN1CCN(Cc2cccc(Oc3ccc(Cl)cc3)c2)CC1,-29,5,1,-2,14
COc1cccc(C(=O)NCCNC(=O)c2ccco2)c1,-1,4,0,-3,-1
O=C(CN1CCN(c2ccc(O)cc2)CC1)Nc1ccc2c(c1)OCCO2,-10,-9,36*,?,-10
CN(CCN1CCc2ccccc2C1)Cc1nc(-c2ccc3c(c2)OCO3)no1,-15,-22,0,4,44*
Oc1c(C(c2ccccc2)N2CCOCC2)sc2nc(-c3ccco3)nn12 (stereo not given),nt,-2,-1,nt,nt
C=CCN1CCc2c(cc(O)c(O)c2Br)[C@@H](c2ccccc2)C1,66*,nt,nt,59*,nt
CC(=O)c1ccc(NC(=O)C2(c3ccccc3)CCOCC2)cc1,-21,-1,0,0,2
Cc1ccc(NS(=O)(=O)c2cnc(N)nc2)c(C)c1,nt,-7,2,nt,nt
CCn1c(C)c(C(=O)c2ccccc2)c(C#N)c1C(=O)O,-2,-10,-1,0,33*
COc1ccc(CNC(=O)COC(=O)c2n[nH]c3ccccc23)cc1OC,-6,5,1,1,30*
O=C(Cc1c(F)cccc1Cl)Nc1cccc(S(=O)(=O)NC2=NCCCCC2)c1,-25,4,0,-1,31*
O=c1c2ccccc2nc(-c2ccoc2)n1CCc1ccccc1,0,62*,0,-3,2
O=C(CNc1ccccc1)N/N=C/c1ccc2c(c1)OCCO2,6,-3,0,2,0
O=C(Oc1ccccc1C(=S)N1CCOCC1)c1ccc([N+](=O)[O-])cc1[N+](=O)[O-],58*,-4,1,?,-13
OCCN1CCN(CC/C=C2/c3ccccc3Sc3ccc(Cl)cc32)CC1,-24,-12,-1,-2,73*
